# Measured values: the supplement of paper PMC10849652
# About 7,900 targets were measured; listed, in parts, are those with a hit and a random draw of the rest. About 0.6% of all pairs of compound and target were hits. Values without a mark were called inactive.
# How the values were obtained:
# Test in all cases: log2 fold change, soluble protein after heating vs DMSO (PISA); higher = thermal stabilisation; K562 cells, 10 uM, 30 min; active = over 0.2 and 3.5 SD of the protein, either way, in both replicates (recomputed)
# [1] = compound: NC(=O)Nc1cc(-c2cccc(F)c2)sc1C(=O)N[C@H]1CCCNC1
# Method in brief: (§1)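 Quantification of soluble protein used TMTpro 16plex LC-MS/MS, with channel sums equalised. Samples were the supernatant after 21,000xg for 90 min of pooled aliquots from K562 cells (2×10^6 cells/mL) treated with 10 μM compound for 30 min, heated for 3 min over 48°C-58°C, and extracted in PBS with 0.5% NP-40 at 4°C. Values, from duplicates, describe thermal stability against control samples on a log2 fold-change scale.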
# [2] = compound: NC(=O)c1cnc(N[C@@H]2CCCC[C@@H]2N)nc1Nc1cccc(-n2nccn2)c1
# Method in brief: as §1
# [3] = compound: NC1(c2ccc(-c3nc4ccn5c(=O)[nH]nc5c4cc3-c3ccccc3)cc2)CCC1
# Method in brief: as §1
# [4] = compound: NCC(=O)Nc1ccc(-n2nc(C(F)(F)F)cc2-c2ccc3c(ccc4ccccc43)c2)cc1
# Method in brief: as §1
# entinostat = compound: Nc1ccccc1NC(=O)c1ccc(CNC(=O)OCc2cccnc2)cc1 [entinostat]
# Method in brief: as §1
# vorinostat = compound: O=C(CCCCCCC(=O)Nc1ccccc1)NO [vorinostat]
# Method in brief: as §1
# citarinostat = compound: O=C(CCCCCCNC(=O)c1cnc(N(c2ccccc2)c2ccccc2Cl)nc1)NO [citarinostat]
# Method in brief: as §1
# silmitasertib = compound: O=C(O)c1ccc2c(c1)nc(Nc1cccc(Cl)c1)c1ccncc12 [silmitasertib]
# Method in brief: as §1
# [5] = compound: O=C1NC(=O)C(c2cnc3ccccn23)=C1c1cn2c3c(cc(F)cc13)CN(C(=O)N1CCCCC1)CC2
# Method in brief: as §1
# [6] = compound: c1cc(OCCN2CCCCC2)cc(-c2n[nH]c3ccc(-c4nnc[nH]4)cc23)c1
# Method in brief: as §1
# Chain of UniProt Q9NX01 (Q9NX01 whole entry, looked up): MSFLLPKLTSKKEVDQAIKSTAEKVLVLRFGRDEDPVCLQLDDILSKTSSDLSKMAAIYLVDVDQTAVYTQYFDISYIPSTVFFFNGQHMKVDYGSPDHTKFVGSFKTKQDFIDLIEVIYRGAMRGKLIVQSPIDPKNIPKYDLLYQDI
# Chain of UniProt P51668 (P51668 whole entry, looked up): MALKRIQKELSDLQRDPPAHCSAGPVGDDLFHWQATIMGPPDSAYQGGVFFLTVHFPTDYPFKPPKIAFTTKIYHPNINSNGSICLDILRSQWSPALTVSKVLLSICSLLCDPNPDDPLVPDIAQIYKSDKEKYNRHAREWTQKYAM
# Chain of UniProt Q9H6R7 (Q9H6R7 whole entry, looked up): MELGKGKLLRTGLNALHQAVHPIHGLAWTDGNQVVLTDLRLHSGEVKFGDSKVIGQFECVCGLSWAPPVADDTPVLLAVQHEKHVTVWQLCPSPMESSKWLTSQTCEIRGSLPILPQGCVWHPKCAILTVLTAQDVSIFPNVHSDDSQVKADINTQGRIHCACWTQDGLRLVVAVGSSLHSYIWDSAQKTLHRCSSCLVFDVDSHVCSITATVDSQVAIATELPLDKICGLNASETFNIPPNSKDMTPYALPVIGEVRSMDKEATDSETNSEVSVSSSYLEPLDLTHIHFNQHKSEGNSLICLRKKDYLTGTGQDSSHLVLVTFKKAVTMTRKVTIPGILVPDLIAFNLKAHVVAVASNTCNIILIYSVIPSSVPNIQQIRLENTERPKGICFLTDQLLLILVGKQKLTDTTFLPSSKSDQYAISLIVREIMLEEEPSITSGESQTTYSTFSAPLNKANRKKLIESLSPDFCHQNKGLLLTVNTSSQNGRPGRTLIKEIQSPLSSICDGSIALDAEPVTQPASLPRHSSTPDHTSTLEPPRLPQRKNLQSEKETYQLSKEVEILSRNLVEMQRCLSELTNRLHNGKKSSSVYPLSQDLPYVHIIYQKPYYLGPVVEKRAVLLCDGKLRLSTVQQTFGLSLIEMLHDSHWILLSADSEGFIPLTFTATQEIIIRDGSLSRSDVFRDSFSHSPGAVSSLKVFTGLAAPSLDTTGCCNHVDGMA
# Chain of UniProt Q9HAD4 (Q9HAD4 whole entry, looked up): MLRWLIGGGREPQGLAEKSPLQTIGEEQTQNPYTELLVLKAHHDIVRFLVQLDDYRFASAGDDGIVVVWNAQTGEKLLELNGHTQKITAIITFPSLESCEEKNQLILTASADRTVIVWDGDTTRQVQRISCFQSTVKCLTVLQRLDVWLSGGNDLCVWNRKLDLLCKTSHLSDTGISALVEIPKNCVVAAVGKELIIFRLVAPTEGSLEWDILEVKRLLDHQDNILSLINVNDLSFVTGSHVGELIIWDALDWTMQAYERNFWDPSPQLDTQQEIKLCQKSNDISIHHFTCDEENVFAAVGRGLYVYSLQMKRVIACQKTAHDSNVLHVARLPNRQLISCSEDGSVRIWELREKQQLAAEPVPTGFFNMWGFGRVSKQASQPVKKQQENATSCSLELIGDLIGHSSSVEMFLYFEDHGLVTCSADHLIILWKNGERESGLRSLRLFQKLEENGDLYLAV
# Chain of UniProt Q9BZM6 (Q9BZM6 whole entry, looked up): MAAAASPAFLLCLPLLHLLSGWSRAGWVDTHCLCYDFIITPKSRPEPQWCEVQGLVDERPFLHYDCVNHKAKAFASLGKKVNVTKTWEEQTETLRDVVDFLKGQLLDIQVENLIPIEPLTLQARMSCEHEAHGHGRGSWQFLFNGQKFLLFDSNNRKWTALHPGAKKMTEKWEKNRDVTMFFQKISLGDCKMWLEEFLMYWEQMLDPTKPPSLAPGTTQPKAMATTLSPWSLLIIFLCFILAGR
# Chain of UniProt A6NIH7 (A6NIH7 whole entry, looked up): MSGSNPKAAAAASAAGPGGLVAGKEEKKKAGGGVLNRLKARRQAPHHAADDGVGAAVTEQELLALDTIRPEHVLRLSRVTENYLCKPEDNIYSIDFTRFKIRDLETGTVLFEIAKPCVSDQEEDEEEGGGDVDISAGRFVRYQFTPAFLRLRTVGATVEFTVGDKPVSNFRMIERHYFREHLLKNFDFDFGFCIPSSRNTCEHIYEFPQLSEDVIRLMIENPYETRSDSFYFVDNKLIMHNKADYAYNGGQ
# Chain of UniProt P07951 (P07951 whole entry, looked up): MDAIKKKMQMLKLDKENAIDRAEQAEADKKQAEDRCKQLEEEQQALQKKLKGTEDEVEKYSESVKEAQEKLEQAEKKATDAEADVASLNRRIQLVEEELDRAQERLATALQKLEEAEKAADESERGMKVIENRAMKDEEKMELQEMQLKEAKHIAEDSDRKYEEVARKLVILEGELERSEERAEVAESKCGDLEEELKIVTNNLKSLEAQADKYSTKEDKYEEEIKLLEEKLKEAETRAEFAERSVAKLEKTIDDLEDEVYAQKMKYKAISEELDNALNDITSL
# Chain of UniProt Q8TBZ6 (Q8TBZ6 whole entry, looked up): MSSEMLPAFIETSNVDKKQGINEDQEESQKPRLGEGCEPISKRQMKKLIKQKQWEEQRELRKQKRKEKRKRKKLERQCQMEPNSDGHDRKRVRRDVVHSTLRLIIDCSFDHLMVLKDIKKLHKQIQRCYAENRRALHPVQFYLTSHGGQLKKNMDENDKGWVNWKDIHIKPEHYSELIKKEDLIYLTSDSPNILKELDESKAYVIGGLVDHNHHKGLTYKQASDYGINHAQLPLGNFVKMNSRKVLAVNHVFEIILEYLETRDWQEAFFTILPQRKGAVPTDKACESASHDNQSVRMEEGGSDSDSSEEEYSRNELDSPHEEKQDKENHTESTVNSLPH
# Chain of UniProt Q9NP79 (Q9NP79 whole entry, looked up): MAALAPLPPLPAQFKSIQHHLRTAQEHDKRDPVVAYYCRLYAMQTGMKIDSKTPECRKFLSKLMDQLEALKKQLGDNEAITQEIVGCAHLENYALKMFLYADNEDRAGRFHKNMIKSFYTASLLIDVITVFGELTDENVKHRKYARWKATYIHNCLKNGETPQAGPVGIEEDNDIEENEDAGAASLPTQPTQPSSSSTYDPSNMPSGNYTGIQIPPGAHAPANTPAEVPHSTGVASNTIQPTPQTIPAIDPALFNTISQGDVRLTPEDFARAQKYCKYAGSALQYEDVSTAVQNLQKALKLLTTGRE
# Chain of UniProt P49754 (P49754 whole entry, looked up): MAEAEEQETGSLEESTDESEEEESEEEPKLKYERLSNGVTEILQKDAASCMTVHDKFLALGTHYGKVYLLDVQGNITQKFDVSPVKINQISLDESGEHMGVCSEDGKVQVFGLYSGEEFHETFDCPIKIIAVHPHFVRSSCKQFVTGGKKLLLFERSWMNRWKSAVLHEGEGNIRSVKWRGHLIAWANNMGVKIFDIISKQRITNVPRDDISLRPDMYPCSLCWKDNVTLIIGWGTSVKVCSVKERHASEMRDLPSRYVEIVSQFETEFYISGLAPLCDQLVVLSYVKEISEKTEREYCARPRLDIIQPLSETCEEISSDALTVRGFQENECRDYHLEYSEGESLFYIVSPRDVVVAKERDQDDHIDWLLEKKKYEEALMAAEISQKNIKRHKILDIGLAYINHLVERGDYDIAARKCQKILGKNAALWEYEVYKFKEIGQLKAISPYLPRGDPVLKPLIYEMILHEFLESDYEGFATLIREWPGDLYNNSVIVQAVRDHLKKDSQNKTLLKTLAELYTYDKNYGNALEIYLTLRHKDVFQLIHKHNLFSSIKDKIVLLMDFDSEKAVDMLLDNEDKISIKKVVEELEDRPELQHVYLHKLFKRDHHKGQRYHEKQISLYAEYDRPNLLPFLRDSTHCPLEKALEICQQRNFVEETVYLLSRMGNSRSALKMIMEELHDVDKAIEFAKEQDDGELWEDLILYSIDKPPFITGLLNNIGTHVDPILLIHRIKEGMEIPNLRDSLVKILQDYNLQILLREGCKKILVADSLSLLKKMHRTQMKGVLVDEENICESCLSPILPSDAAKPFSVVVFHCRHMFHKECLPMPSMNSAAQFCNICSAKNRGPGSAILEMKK
# Chain of UniProt Q8NEZ2 (Q8NEZ2 whole entry, looked up): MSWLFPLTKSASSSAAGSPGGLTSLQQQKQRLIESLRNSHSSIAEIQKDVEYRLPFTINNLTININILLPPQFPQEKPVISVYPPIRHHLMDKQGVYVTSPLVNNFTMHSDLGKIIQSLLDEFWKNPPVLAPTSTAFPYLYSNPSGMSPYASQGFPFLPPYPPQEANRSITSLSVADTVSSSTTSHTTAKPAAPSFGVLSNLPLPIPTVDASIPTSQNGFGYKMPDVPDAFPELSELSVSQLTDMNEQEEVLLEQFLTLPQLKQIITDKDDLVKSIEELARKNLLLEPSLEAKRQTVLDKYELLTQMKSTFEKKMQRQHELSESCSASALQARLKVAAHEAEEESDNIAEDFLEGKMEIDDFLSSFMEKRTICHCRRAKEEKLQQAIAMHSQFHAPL
# Chain of UniProt Q9Y5K5 (Q9Y5K5 whole entry, looked up): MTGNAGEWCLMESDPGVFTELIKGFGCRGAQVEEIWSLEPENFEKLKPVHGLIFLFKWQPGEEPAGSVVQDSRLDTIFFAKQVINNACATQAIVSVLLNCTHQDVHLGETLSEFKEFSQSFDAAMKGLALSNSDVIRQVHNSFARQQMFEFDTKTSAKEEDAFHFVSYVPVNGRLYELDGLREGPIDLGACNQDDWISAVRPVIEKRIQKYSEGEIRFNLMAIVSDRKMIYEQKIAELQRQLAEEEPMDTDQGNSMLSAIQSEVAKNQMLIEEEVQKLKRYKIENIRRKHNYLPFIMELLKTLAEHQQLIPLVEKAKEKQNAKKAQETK
# Chain of UniProt P61960 (P61960 whole entry, looked up): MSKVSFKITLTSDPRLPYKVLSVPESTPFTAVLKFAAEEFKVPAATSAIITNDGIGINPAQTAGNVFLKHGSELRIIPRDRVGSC
Target,log2 fold change [1],log2 fold change [2],log2 fold change [3],log2 fold change [4],log2 fold change (entinostat),log2 fold change (vorinostat),log2 fold change (citarinostat),log2 fold change (silmitasertib),log2 fold change [5],log2 fold change [6]
TRMT10A (UniProt Q8TBZ6),0.015,-0.005,-0.075,-0.109,-0.039,-0.003,-0.013,-0.023,0.007,-0.02
WDR41 (UniProt Q9HAD4),0,-0.005,-0.173,-0.005,0.038,0.091,0.036,0.031,-0.11,-0.07
TPM2 (UniProt P07951),0.119,0.081,0.157,0.201,0.077,-0.077,0.103,-0.07,0.162,0.171
TRMT10C (UniProt Q7L0Y3),-0.055,-0.027,-0.137,-0.018,0.022,0,-0.018,-0.026,-0.075,0.035
UBIAD1 (UniProt Q9Y5Z9),-0.089,0,0.055,-0.122,-0.076,-0.075,-0.301,0.013,,0.181
WDCP (UniProt Q9H6R7),0.062,0.049,-0.011,-0.025,0.019,0.037,0.118,0.172,-0.033,-0.035
UNC119B (UniProt A6NIH7),-0.094,0.039,0.146,0.038,0.012,-0.055,0.043,0.031,,0.005
VPS41 (UniProt P49754),-0.006,-0.163,-0.267 (active),-0.163,0.083,0.072,0.082,-0.006,-0.046,-0.056
UFM1 isoform 2 (UniProt P61960),-0.031,-0.114,-0.087,-0.057,-0.012,-0.057,-0.044,-0.025,-0.007,-0.218
VPS37A (UniProt Q8NEZ2),-0.066,-0.021,-0.317,-0.051,0.121,0.113,,0.02,-0.198,
ULBP1 (UniProt Q9BZM6),-0.045,0.026,-0.227,-0.039,0.099,,,0.013,-0.188,
UCHL5 isoform 3 (UniProt Q9Y5K5),0.037,0.156,-0.277,0.05,0.098,,0.113,-0.002,-0.054,-0.028
TXNL4B (UniProt Q9NX01),0.098,-0.112,-0.035,0.709 (active),-0.024,0.02,0.029,0.118,,0.117
UBE2D1 (UniProt P51668),0.119,0.042,-0.143,-0.039,-0.168,0.164,0.062,0.049,,0.011
VTA1 (UniProt Q9NP79),-0.029,0.018,-0.185,-0.045,0.036,0.036,0.054,0.023,-0.076,0.009
VPS72 isoform 2 (UniProt Q15906),0.092,-0.226,-0.117,0.037,-0.032,,0.102,0.199,-0.157,-0.116
